Measurements from PubChem BioAssay (EPA / NIEHS).
“And” between values parts separate entries of the source, which are not always exact repeats. Equal values may be shown once. Inconclusive results are not listed. More than one record can exist for a structure, and the calls need not agree. The source made the active and inactive calls. How the source made its calls: active means hit-call score of the fitted dose curve at least 0.9, where 1 is the maximum; inconclusive means response in the unintended direction; inactive means score below 0.9.

These molecules were tested against Estrogen receptor (Homo sapiens) + Estrogen receptor beta (Homo sapiens) (UniProt P03372+Q92731) (assay: OT_ER_ERaERb_1440: Odyssey Thera (OT) 24-hour HEK293T Protein-Complementation Assay for Estrogen Receptor-alpha/-beta Homodimer (AID 2283356);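 further: hits raise reporter fluorescence and both agonists and antagonists give an increase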).
Estrogen receptor (Homo sapiens) + Estrogen receptor beta (Homo sapiens), sequence (P03372 whole entry, looked up, the tested form may be a part): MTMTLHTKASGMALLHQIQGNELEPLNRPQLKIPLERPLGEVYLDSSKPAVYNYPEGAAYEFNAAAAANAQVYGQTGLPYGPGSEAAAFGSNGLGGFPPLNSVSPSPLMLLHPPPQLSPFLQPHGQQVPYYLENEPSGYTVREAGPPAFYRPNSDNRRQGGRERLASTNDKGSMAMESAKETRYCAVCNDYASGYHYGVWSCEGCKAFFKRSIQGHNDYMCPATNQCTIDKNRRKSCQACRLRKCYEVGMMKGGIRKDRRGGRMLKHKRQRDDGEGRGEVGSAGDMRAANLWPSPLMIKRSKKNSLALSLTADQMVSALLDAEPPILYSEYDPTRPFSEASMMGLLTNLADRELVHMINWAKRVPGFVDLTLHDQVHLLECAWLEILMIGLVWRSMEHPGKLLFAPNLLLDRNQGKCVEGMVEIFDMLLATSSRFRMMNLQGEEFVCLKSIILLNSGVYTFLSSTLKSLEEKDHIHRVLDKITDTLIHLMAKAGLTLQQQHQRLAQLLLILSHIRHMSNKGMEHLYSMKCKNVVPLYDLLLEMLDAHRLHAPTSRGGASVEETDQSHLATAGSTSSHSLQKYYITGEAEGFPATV
Estrogen receptor (Homo sapiens) + Estrogen receptor beta (Homo sapiens), sequence (Q92731 whole entry, looked up, the tested form may be a part): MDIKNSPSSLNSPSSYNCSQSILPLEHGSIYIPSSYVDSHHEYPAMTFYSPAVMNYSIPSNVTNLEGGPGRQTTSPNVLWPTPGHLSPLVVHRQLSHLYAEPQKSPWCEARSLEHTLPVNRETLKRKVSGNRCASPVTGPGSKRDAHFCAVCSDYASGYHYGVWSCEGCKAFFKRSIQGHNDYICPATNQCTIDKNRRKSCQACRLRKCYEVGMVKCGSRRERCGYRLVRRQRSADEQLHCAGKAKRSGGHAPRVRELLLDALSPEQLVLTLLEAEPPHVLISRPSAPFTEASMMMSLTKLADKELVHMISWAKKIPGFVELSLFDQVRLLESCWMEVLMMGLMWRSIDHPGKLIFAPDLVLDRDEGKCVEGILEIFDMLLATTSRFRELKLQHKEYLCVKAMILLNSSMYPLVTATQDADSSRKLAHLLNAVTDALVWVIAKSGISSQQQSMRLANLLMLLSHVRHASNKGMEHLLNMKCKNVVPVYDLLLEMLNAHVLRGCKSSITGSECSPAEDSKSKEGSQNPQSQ
Description: OT_ER_ERaERb_1440 is a cell-based assay that uses HEK293T, a human kidney cell line, with measurements taken at 24 hours after chemical dosing in a 384-well plate.OT_ER_ERaERb_1440 is one of one assay component(s) measured or calculated from the OT_ER_ERaERb_1440 assay. It is designed to make measurements of protein fragment complementation, a form of binding reporter, as detected with fluorescence intensity signals by Protein-fragment Complementation technology.Data from the assay component OT_ER_ERaERb_1440 was analyzed into 1 assay endpoint. This assay endpoint, OT_ER_ERaERb_1440, was analyzed in the positive analysis fitting direction relative to DMSO as the negative control and baseline of activity. Using a type of binding reporter, measures of receptor for gain-of-signal activity can be used to understand the binding at the pathway-level as they relate to the gene ESR1 and ESR2. Furthermore, this assay endpoint can be referred to as a primary readout, because the performed assay has only produced 1 assay endpoint. To generalize the intended target to other relatable targets, this assay endpoint is annotated to the nuclear receptor intended target family, where the subfamily is steroidal.
Protein-fragment complementation assay, or PCA, is a method for the identification and quantification of protein-protein interactions. In the PCA, the proteins of interest ("bait" and "prey") are each covalently linked to fragments of a third protein (e.g. DHFR, which acts as a "reporter"). Interaction between the bait and the prey proteins brings the fragments of the reporter protein in close proximity to allow them to form a functional reporter protein whose activity can be measured. The OT ER alpha / ER beta assay is a heterodimer PCA of the ligand binding domain (LBD) of ER alpha (amino acids 310-547) and human ER beta (amino acids 263-489) stably expressed in HEK293T cells. […] Fluorescent signal in the basal state of the assay is very low and is primarily punctuate and cytoplasmic. Modulation of this assay is quantified as an increase in mean fluorescence intensity in the nucleus (for agonists) or in the nucleus and cytoplasm (antagonists) relative to vehicle controls, and can be quantified on a high content imaging device or a laser scanning cytometer. The latter instrument is favored for this assay because of the rapid mode of data acquisition, the ability to acquire data from the entire cell population in a well (as opposed to a fraction of the well on the high content devices) and the larger dynamic range typically achieved with this instrument. To assess sensitivity of the ER alpha/ER beta LBD assay to ligand, cells were treated with the ER agonist 17- beta-estradiol (E2) in 10-point concentration- response format for 24 hours and monitored response on a laser scanning plate cytometer (Acumen eX3; TTP Lab Tech).
For `CCCCNC(=O)n1c(NC(=O)OC)nc2ccccc21`, the outcome was “inactive”. In the case of `CCCN(CCC)c1c([N+](=O)[O-])cc(S(N)(=O)=O)cc1[N+](=O)[O-]`, the outcome is reported as “inactive”. `COC(=O)N(OC)c1ccccc1COc1ccn(-c2ccc(Cl)cc2)n1` was tested, and the outcome was “inactive”. `Cc1c(F)c(F)c(COC(=O)C2C(/C=C(\Cl)C(F)(F)F)C2(C)C)c(F)c1F` (stereo not given) was tested, and the outcome was “inactive”. In the case of `CC(C)Oc1cc(-n2nc(C(C)(C)C)oc2=O)c(Cl)cc1Cl`, the outcome is reported as “inactive”. In the case of `COP(N)(=O)SC` (stereo not given), the outcome is reported as “inactive”. `CCCCOC(=O)c1ccccc1C(=O)OCCCC` was tested, and the AC50 was 38.4 µM (active) and 33.9 µM (active) and 39.3 µM (active). In the case of `N#Cc1nn(-c2c(Cl)cc(C(F)(F)F)cc2Cl)c(N)c1S(=O)C(F)(F)F` (stereo not given), the outcome is reported as “inactive”. For `CCNc1nc(Cl)nc(NCC)n1`, the outcome was “inactive”. For `Oc1ccccc1-c1ccccc1`, the AC50 was 35.7 µM (active) and the outcome was “inactive”. `COc1nc(NC(C)C)nc(NC(C)C)n1` was tested, and the outcome was “inactive”. In the case of `CC(C)C1(C)N=C(c2nc3ccccc3cc2C(=O)O)NC1=O` (stereo not given), the outcome is reported as “inactive”. In the case of `CCCCC(CC)COC(=O)c1ccccc1C(=O)OCC(CC)CCCC` (stereo not given), the AC50 is reported as 50 µM (active). With `COC(=O)c1ccccc1C(=O)OC` the outcome was “inactive”. For `CC1=C(C(=O)Nc2ccccc2)SCCO1`, the outcome was “inactive”. For `CO/C=C(/C(=O)OC)c1ccccc1Oc1cc(Oc2ccccc2C#N)ncn1`, the outcome was “inactive”. `CCc1nn(C)c(C(=O)NCc2ccc(C(C)(C)C)cc2)c1Cl` was tested, and the outcome was “inactive”. `CCOP(=S)(OCC)SCn1c(=O)oc2cc(Cl)ccc21` was tested, and the outcome was “inactive”. For `Cc1ccc(-c2c(Cl)nc(C#N)n2S(=O)(=O)N(C)C)cc1`, the outcome was “inactive”. `Fc1ccc(Oc2ccnc3cc(Cl)cc(Cl)c23)cc1` was tested, and the outcome was “inactive”. For `C#CCOS(=O)OC1CCCCC1Oc1ccc(C(C)(C)C)cc1` (stereo not given), the outcome was “inactive”. In the case of `C=CC1(C)OC(=O)N(c2cc(Cl)cc(Cl)c2)C1=O` (stereo not given), the outcome is reported as “inactive”. For `COP(=S)(OC)Oc1nc(Cl)c(Cl)cc1Cl`, the outcome was “inactive”. For `CC(C)(C)c1ccc(CSc2cnn(C(C)(C)C)c(=O)c2Cl)cc1`, the outcome was “inactive”. For `CNC(=S)S`, the outcome was “inactive”. In the case of `CCNc1nc(Cl)nc(NC(C)C)n1`, the outcome is reported as “inactive”. With `CCOc1cc(Oc2ccc(C(F)(F)F)cc2Cl)ccc1[N+](=O)[O-]` the outcome was “inactive”. In the case of `N#CC(CCc1ccc(Cl)cc1)(Cn1cncn1)c1ccccc1` (stereo not given), the outcome is reported as “inactive”. For `CN(C)C(=S)SSC(=S)N(C)C`, the outcome was “inactive”. For `OC(c1ccc(Cl)cc1)(c1cncnc1)c1ccccc1Cl` (stereo not given), the AC50 was 12.1 µM (active). For `COc1ccc(C(c2ccc(OC)cc2)C(Cl)(Cl)Cl)cc1`, the AC50 was 25.8 µM (active) and 33.2 µM (active) and 22.2 µM (active). For `CS/C(C)=N/OC(=O)N(C)SN(C)C(=O)O/N=C(\C)SC`, the outcome was “inactive”. For `CC1COC(Cn2cncn2)(c2ccc(Oc3ccc(Cl)cc3)cc2Cl)O1` (stereo not given), the outcome was “inactive”. With `COC(=O)C=C(C)OP(=O)(OC)OC` the outcome was “inactive”.
